Tau fibril FP = qHTS for Inhibitors of Tau Fibril Formation, Fluorescence Polarization. Microtubule-associated protein tau (Homo sapiens), P10636. K18 P301L tau heparin fibrillization, Alexa594 FP, 6 h. Potency, µM (highest dose often 57.7 µM), actives largely listed as inhibitors. actives 0.39% (n = 280,000); also: nearly all actives have a fitted effect of over 55% in size
Target sequence (P10636 561-689 P618L limits assumed): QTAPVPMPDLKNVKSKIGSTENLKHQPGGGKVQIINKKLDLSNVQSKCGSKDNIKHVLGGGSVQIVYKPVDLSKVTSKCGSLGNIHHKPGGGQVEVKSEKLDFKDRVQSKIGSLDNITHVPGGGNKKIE
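Heparin (20 uM) drove fibril formation of recombinant tau K18 P301L, 15 uM unlabeled with 0.24 uM Alexa 594 label, for 6 hr at 37 C in 100 mM sodium acetate pH 7. Fluorescence polarization (555/632 nm) read 1 hr after 30 uM ThT.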
Sfp PPTase inh = qHTS Assay for Inhibitors of Bacillus subtilis Sfp phosphopantetheinyl transferase (PPTase) | 4'-phosphopantetheinyl transferase ffp (Bacillus subtilis), Q9F4F7 | Biochemical Sfp PPTase activity, qHTS | Potency, µM, most hits filed as inhibitors | actives 3.5% (n = 310,000) | AID 1490, 2009;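 also: the enzyme is Sfp with the accession as filed and its product quenches rhodamine fluorescence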
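With Hepes-Na pH 7.6 buffer containing 10 mM MgCl2, Sfp (15 nM) modified BHQ-2-YbbR (12.5 uM) using rhodamine-CoA (5 uM). Two reads 30 minutes apart at 525/598 nm yielded each well's rate.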
Tau fibril ThT = qHTS for Inhibitors of Tau Fibril Formation, Thioflavin T Binding | recombinant tau K18 P301L, heparin-induced fibrillization, ThT fluorescence | Potency, µM (series often up to 57.4 µM), most hits filed as inhibitors | actives 2.1% (n = 270,000) | AID 1460, 2008; also: nearly all actives have a fitted effect of over 55% in size
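Aggregation was driven by heparin (20 uM final) acting on recombinant tau […] bearing P301L in 100 mM sodium acetate pH 7; fibrils were detected with Thioflavin T.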
G9a inh = qHTS Assay for Inhibitors of Histone Lysine Methyltransferase G9a; G9a H3K9 monomethylation, AlphaScreen, 2 h; Potency, µM (highest dose often 102 µM), hits mostly inhibitors; AID 504332, 2011; Histone-lysine N-methyltransferase EHMT2 (Homo sapiens), Q96KQ7; actives 8.8% (n = 350,000); also: nearly all actives have a fitted effect of over 75% in size
Target sequence (Q96KQ7 913-1193 limits assumed): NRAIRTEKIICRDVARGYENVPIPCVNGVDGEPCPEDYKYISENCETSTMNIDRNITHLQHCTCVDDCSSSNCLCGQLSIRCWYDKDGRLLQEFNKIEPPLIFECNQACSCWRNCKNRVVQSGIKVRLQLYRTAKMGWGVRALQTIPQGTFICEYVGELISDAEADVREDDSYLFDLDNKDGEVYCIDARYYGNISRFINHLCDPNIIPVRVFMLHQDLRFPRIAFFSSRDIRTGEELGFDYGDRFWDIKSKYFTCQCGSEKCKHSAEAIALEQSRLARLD
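Readings reflect AlphaScreen signal from monomethyl-H3K9 antibody detection. HMT at 20 nM; substrate b-H3K9 500 nM; cofactor SAM 20 uM; 2 h RT reaction; compounds tested as titrations in qHTS with 15 min preincubation.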
FBPA coupling cs = qHTS Assay for Inhibitors of Fructose-1,6-bisphosphate Aldolase from Giardia Lamblia: Coupling assay counterscreen; coupling enzyme system counterscreen, AmpLite Red fluorescence; activity change, negative = inhibition, % at 58.2 µM, hits read low; actives 0.67% (n = 290,000); in the data active = activity change below about -30%
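Counterscreen of the coupled detection system alone, without aldolase: glyceraldehyde-3-phosphate coupling enzymes plus AmpLite Red readout. Compounds at 57.5 uM final, 10 min RT preincubation, 20 min RT reaction, fluorescence 525/598 nm.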
Tau fluor counter = Counterscreen qHTS for Inhibitors of Tau Fibril Formation, Fluorescence Polarization. tau K18 P301L (four-repeat tau fragment) Alexa594 fluorescence, heparin fibrillization. AID 1463, 2008. actives 0.93% (n = 280,000). Potency, µM (series often up to 57.7 µM); also: nearly all actives have a fitted effect of over 55% in size
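Human K18 P301L tau (15 uM unlabeled plus 0.24 uM Alexa 594-labeled, final) in 100 mM sodium acetate pH 7 was mixed with compound and 20 uM heparin and incubated 6 hr at 37 C.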
A number is an active result; n = inactive; u = inconclusive; x = no result shown; ! = not active in a repeat; [ ] = dose if it differs, or a comment. A selection: hits, their analogues and other compounds. The true share with any hit is near 11%. Unless noted, calls follow the shape of the dose curve; as a rule, active = well fitted curve in the direction sought with a large enough effect; inconclusive = small, poorly fitted or top-dose-only effect, or another doubt; inactive = no such curve, though single readings can be large; an effect the other way counts as inactive or inconclusive.

SMILES | Tau fibril FP | Sfp PPTase inh | Tau fibril ThT | G9a inh | FBPA coupling cs | Tau fluor counter
C=C(C)C1CC=C(CN2CC(C)OC(C)C2)CC1 (centres undefined) | n | u | n | 7.94µM | n | n
Cc1ccc(Cn2c(CNC(=O)c3ccc(Cl)c([N+](=O)[O-])c3)nc3cccnc32)cc1 | n | x | u | n | x | u
Cc1cccc(-c2nc3ccccc3c(=O)n2NC(=S)N(C)C)c1 | n | 32µM | n | 8.9µM | n | n
COc1cccc(NC(=O)c2cnc(SCC(=O)N3CCOCC3)n(C)c2=O)c1 | n | x | u | n | x | n
O=S1(=O)C2CC3OC2(CC3c2ccc(F)cc2)CN1Cc1ccc(Cl)cc1 (centres undefined) | x | n | x | x | n | x
Cc1noc(C)c1C(=O)Nc1c(F)cc(F)cc1Br | n | n | n | n | n | n
Cc1cc(C)c(C)c(OCCCCN2CCCCC2)c1 | x | n | x | x | n | x
Cc1ccccc1-n1c(-c2ccc3ccccc3n2)n[nH]c1=S | n | n | n | 14.1µM | n | n
CSc1nc(-c2ccc(C)cc2)nc(N)c1C#N | n | n | n | n | n | n
CC1Oc2ccccc2OC1(O)c1ccc2ccccc2n1 (centres undefined) | n | n | n | n | n | n
COc1cc(/C=N/NC(=O)C(Cc2c[nH]c3ccccc23)NC(=O)OCc2ccccc2)cc([N+](=O)[O-])c1O (centres undefined) | u | n | 13µM | 8.9µM | n | u
CCc1c(C)nc2cc(-c3ccc(OC)c(OC)c3)nn2c1NCC1CC1 | n | 22.4µM | n | 56.2µM | n | n
COc1ccc(-c2cn3c(C)c(C(=O)Nc4cc(NC(C)=O)ccc4OC)sc3n2)cc1 | n | 79µM | u | 14µM | n | n
Cc1ccsc1/C=C(\C#N)C(=O)NC1CCS(=O)(=O)C1 (centres undefined) | n | n | n | n | n | n
CCOC(=O)c1cnn(-c2nc(OCC)cc(OCC)n2)c1C | n | n | n | n | n | n
O=C(NNc1cc(C(F)(F)F)ccc1Cl)c1ccc(=O)[nH]c1 | x | 56.2µM | x | n | n | x
CN(Cc1ccccc1)C(=O)[C@H](Cc1ccc2ccccc2c1)NC(=O)[C@@H]1CCCN1C(=O)Nc1ccccc1[N+](=O)[O-] | n | n | u | u | n | n
O=C(CCc1ccccc1)NC(=S)NCc1ccco1 | n | n | n | n[12.7 µM] | n | n
CCC(C)N(C(=O)CSc1ccc(NC(C)=O)cc1)C1CCS(=O)(=O)C1 (centres undefined) | n | n | n | u | n | n
O=C(NC(=S)NNS(=O)(=O)c1ccc(Cl)cc1)c1cccnc1 | n | n | n | 50.1µM | n | n
CCN(c1ccccc1)S(=O)(=O)c1ccc(NC(=O)c2cc(=O)c3cc(C)ccc3o2)cc1 | u | x | n | n | x | u
O=[N+]([O-])c1ccc(-c2cc(-c3ccc(Cl)cc3)n[nH]2)cc1 | n | n | 1.1µM | 25µM | n | u
O=S(=O)(c1ccc(Cl)s1)N1CCN(C/C=C/c2ccccc2)CC1 | n | n | n | 14µM | n | n
CN(CC(=O)Nc1cccc(F)c1)C(=O)c1ccncc1 | x | n | x | n | n | x
COC(=O)c1ccc2c(c1)N(C)S(=O)(=O)c1cnc(SCC(=O)C(C)(C)C)nc1-2 | n | n | n | 5.01µM | n | n
SMILES | Tau fibril FP | Sfp PPTase inh | Tau fibril ThT | G9a inh | FBPA coupling cs | Tau fluor counter
COc1cc(OC)c(OC)cc1CN1CCN(c2ccc(F)cc2)CC1 | n | n | n | 28µM | n | n
Cc1nc(-c2ccccc2)sc1-c1n[nH]c(=S)n1C | n | n | n | 3.55µM | n | n
CNC(=S)N(Cc1ccc(OC)cc1)C1CC(=O)N(c2ccc(C(=O)OC)cc2)C1=O (centres undefined) | n | n | n | 39.8µM | n | u
Cc1cccc(NC(=S)NC(=O)c2ccco2)n1 | n | n | n | n | n | n
CC(C)Cc1ccc(C(C)C(=O)Nc2ccccc2O)cc1 (centres undefined) | u | n | n | x | n | u
COc1cn(-c2ccccc2)nc1C(=O)Nc1ccccc1 | x | n | x | 50µM | n | x
CCOC(=O)CSc1nc(C)c2cc(C)c(C)cc2n1 | n | n | n | u | n | n
Cc1[nH]c2ccccc2c1/C=N/NC(=O)c1ccc(N)cc1 | x | n | x | n | n | x
Cc1cccc(N2C(=O)N(Cc3ccc(C(C)(C)C)cc3)c3ccccc3S2(=O)=O)c1 | n | x | n | n | x | n
CCCOc1ccccc1/C=C1\SC(N2CCCCC2)=NC1=O | x | n | x | n[0.501 µM] | n | x
CC(OC(=O)c1cc[n+]([O-])cc1)C(=O)Nc1ccc(Cl)cn1 (centres undefined) | n | n | n | u | n | n
Cc1[nH]n(-c2ccccc2)c(=O)c1/C=N/NC(=O)c1cccc([N+](=O)[O-])c1 | n | n | u | n[2.33 µM] | n | n
O=c1c2c(-c3ccc([N+](=O)[O-])cc3)csc2nc2n1CCC2 | n | u | n | 7.9µM | n | n
C#CCn1c(=NC(=O)c2cccs2)sc2cccc(OC)c21 | n | 79.4µM | n | n | n | n
COC(=O)CCC(=O)OC1(C)C(=O)C2=CN(CC(C)C)C(c3ccc(OC)cc3)=CC2=C(Br)C1=O (centres undefined) | 8.9µM! | u | 10µM! | n[12.7 µM] | -40! | n[11.6 µM]
CCC(c1nnnn1Cc1ccco1)N(CCN1CCOCC1)Cc1cc2cc(C)ccc2[nH]c1=O (centres undefined) | n | 45µM | u | u | n | n
O=C1CCCC2=C1C(c1cccc(O)c1)C1=C(N2)c2ccccc2C1=O (centres undefined) | n | n | u | 32µM | n | n
O=C(Nc1nc2ccc(F)cc2s1)C1CC(=O)N(c2ccc3c(c2)OCCO3)C1 (centres undefined) | x | x | x | n[2.33 µM] | x | x
CCOC(=O)c1c(C)[nH]c(-c2csc(N)n2)c1C | u | 35µM | 25µM | 28µM | n | u
CCn1c(SCC(=O)Nc2nccs2)nnc1-c1ccccn1 | x | n | x | x | x | x
COc1ccccc1-n1cc2c([N+](=O)[O-])cc([N+](=O)[O-])cc2n1 | x | n | x | 10µM | n | x
COc1ccc2c(c1)sc1ncc(C(=O)NCc3ccc(Cl)cc3)c(=O)n12 | n | x | n | n | x | n
O=C(N/C(=C\c1ccco1)C(=O)N1CCC(O)CC1)c1ccccc1 | x | n | x | u | n | x
O=C1CS/C(=N\C(=O)N2c3ccccc3Sc3ccccc32)N1 | n | n | u | 5.62µM | n | u
CCCCC(NC(=O)c1ccc(C#N)cc1)C(=O)NCCC (centres undefined) | x | x | x | n[2.33 µM] | x | x

Screens: PubChem, National Center for Advancing Translational Sciences (NCATS)
